Measurements published in the supplement of paper PMC6555819.

What was measured:
Assay in all cases: PBM binding z-score (relative to random genomic background probes); higher = stronger binding; sequences stand for … in GC…GCGATTGACAGCGTAGAATGAAGG
[1] = tested on: RARb homodimer (NR concentration 270 nM)
In short: (§1)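 Custom Agilent 4×180K protein-binding microarrays carried double-stranded probes, each with a 34-nt variable region. These regions held direct-repeat seeds, single-nucleotide variants, half-site ablations and random human genomic background sequences. Ligand-free nuclear receptor dimers were incubated on the arrays for 1 h, antibodies against each partner (one per run) detected binding, and scanned fluorescence was regression-normalized. Binding z-scores take the random background probes as reference.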

[2] = tested on: RARg:RXRa (NR concentration 270 nM, RXRa partner concentration 90 nM)
In short: as §1

[3] = tested on: RARg homodimer (NR concentration 270 nM)
In short: as §1

[4] = tested on: RXRa DBDmut IVT, anti-RXR (DBD mutation: RXRa K156A/R161A, NR concentration 90 nM)
In short: as §1

[5] = tested on: RXRa homodimer (NR concentration 180 nM)
In short: as §1

[6] = tested on: THRa:RXRa (NR concentration 90 nM, RXRa partner concentration 90 nM)
In short: as §1

[7] = tested on: THRa homodimer (NR concentration 90 nM)
In short: as §1

[8] = tested on: VDR homodimer (NR concentration 270 nM)
In short: as §1

Sequence	PBM binding z-score [1]	PBM binding z-score [2]	PBM binding z-score [3]	PBM binding z-score [4]	PBM binding z-score [5]	PBM binding z-score [6]	PBM binding z-score [7]	PBM binding z-score [8]
TCTTGTAGATCAACAGGAGGGTAAGAAAGATCGA	-0.229	0.172	0.108	0.172	0.0944	-0.144	-1.1	-0.319
CCTAGTTGGTCAAGGTGACACACGCTATAGGTAC	1.8	1.49	1.74	0.165	1.05	2.06	1.65	0.83
CGTCCAAGCTCAATGCTAGGTCAGTGAAAGCATT	1.84	0.587	0.598	-0.0158	-0.025	1.09	0.344	-0.453
AATACAGGGTCACTAGCCCAGAGTAGGTACGAAT	2.95	4.82	4.62	2.61	5.17	3.22	1.13	2.21
GCAGACAGGTGAAACGCTGGTAACTCAGGGTGGC	-0.219	0.167	-0.138	-0.318	0.612	0.209	-0.645	-0.838
TCGAGTAGGTTAGTCAGGGCATTCAGCCAACATA	0.896	-0.14	0.189	0.358	-0.156	1.1	0.314	0.685
TCTAGTTGGTCACGGAGGTCACACATGACGGGTA	4.7	4.74	4.94	1.1	4.96	3.73	2.5	3.54
CTCGAAAGGTCGGTTGAGCTGAGTATACGGATAA	1.27	2.09	2.29	0.709	1.74	0.825	-0.574	-0.476
ACTCGGAGGACAAAGGTCAGAGGTACGCCAGTGA	4.58	5.98	5.03	0.647	5.39	3.49	0.633	1.68
CCTACTGGGCCACGAAAGGTCATTGACTCAGTGA	4.8	4.9	4.53	0.581	4.92	3.77	0.711	2.15
TTTATTAGTTGAAGGGCAACCGACGAGTCCGTTT	1.42	0.781	0.783	0.859	0.628	0.408	0.198	1.91
GCTGCTAGGTCAGGTTGGTCAGCCAACGGGTACG	2.66	2.78	3.65	0.121	0.819	1.61	0.269	0.768
GGAACGAGGGCAGGTTGATAGCAGAGTTTGATGG	1.3	0.763	1.26	0.971	0.496	0.552	0.392	1.16
ATCGAAAGGTCGTGAGGTGATTATACAGAAAGGC	2.49	4.47	3.99	1.6	5.42	3.17	1.15	1.07
TGAATGAGGTTAAAGATAAGGGAACGTGGCGTCG	0.5	2.21	1.32	1.25	2.88	2.37	0.283	0.766
ATCTCTAGGTAAGATTCAGTTCAGTGAAGAACGC	0.59	0.513	0.134	0.381	0.0885	0.976	0.542	1.31
TTACCAAGGTGAAGGGCGTTGATCCCTCTGTAGA	0.953	0.413	0.407	-0.371	0.755	1.49	0.536	-0.115
TCTGCTAGGTCAGTTGGTCGGCTAACGAGCTGCC	2.21	2.28	3.11	0.384	0.902	1.17	-0.205	-1.1
CGAACTAGGTCATACAGGACAGTGAATACATTGA	2.68	3.77	4.03	2.32	2.68	2.83	1.2	1.57
CCTTACGCGTCACGAGGTTATAGCACGACGAGCG	0.644	0.881	0.604	0.705	1.38	1.51	0.967	0.734
ATATGTAGGTTAGATCCGGGTCATTCAGGCTATG	2.63	3.21	1.63	0.691	2.65	3.63	2.08	1.71
TCATATAGCTAAAAGGTGAAAGTCGGTGTGGTAA	1.42	0.817	0.551	0.962	1.4	0.958	0.0793	-0.201
ATATGTAGTTTAAGGGTCATTCAGGTTGGTTCGC	3.9	3.91	2.88	2.39	4.82	3.37	1.71	4.96
TCATATAGGTAAAAGTGAAAGTCGAACGATATGA	-0.485	0.288	0.384	0.791	0.523	-0.171	-0.456	-0.103
GATACAGGGTCCAGGCCAGAGTACGCGTATTGAT	0.265	0.144	0.255	-0.135	0.291	-0.105	-0.0572	0.607
TTACCAAGGTGAAAGTTCGTTGATGCACGCCTTG	1.67	2.35	1.2	1.14	2.86	2.41	0.508	2.05
AGAACGCGGGCAATGAGTTGATAGCACGGGTGGC	-0.332	0.0304	0.194	-0.0914	0.299	-0.395	-1.04	0.678
ATCTCTAGGTAAAGTTCAGTGCAAGATCGATAGA	2.68	2.49	2.87	1.39	1.4	1.5	0.256	2.47
